Most compounds without a hit are left out; they make up all but 11% or so of the library.
HPGD block = HPGD (human) dehydrogenase inhibition | P15428 | purified HPGD, NADH fluorescence kinetic, PGE2 substrate | Potency, µM, for inactives: top-dose activity change, negative = inhibition, hits mostly inhibitors | 150,000 tested, 4.3% active | AID 894; also: potency is read from the fitted curve at half-maximal effect
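20 nM HPGD preincubated 15 min at room temperature with compound in 50 mM Tris-HCl pH 8, 0.01% Tween 20. Started with 1 mM NAD+ and 30 uM prostaglandin E2; NADH fluorescence (360/450 nm) read 5 times over 30-s intervals, last minus first.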
ALDH1A1 inh = blocks purified human ALDH1A1 activity. Purified ALDH1A1, NADH fluorescence, propionaldehyde substrate. Potency, µM (top dose mostly 75.3 µM), for inactives: top-dose activity, negative = inhibition, most hits filed as inhibitors. 220,000 tested, 7.3% active. AID 1030;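 also: potency is read from the fitted curve at half-maximal effect; plate controls were no enzyme wells and a reference inhibitor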
Target sequence (P00352 whole entry, looked up): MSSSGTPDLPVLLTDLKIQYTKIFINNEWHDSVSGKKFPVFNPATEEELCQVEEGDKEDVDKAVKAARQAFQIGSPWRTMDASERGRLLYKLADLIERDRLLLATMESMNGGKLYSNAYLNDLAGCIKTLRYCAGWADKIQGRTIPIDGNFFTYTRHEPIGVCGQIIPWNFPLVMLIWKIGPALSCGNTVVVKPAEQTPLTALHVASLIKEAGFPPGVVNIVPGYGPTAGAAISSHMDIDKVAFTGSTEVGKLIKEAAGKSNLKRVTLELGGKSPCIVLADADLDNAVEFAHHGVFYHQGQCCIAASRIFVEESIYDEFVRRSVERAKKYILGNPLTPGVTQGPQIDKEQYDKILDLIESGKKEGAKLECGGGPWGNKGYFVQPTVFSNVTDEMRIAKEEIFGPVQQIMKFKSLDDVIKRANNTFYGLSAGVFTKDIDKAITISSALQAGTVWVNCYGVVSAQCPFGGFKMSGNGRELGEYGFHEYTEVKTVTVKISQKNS
PNC inhibitor = inhibitors of perinucleolar compartment assembly; PC3M PTB-GFP, PNC prevalence imaging, 16 h; stronger effect = lower value; activity change (PNC), negative = inhibition, % at 10 µM; 140,000 tested, 3.1% active;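 active = readout at or below -70, meaning at least 70% loss of cells showing the perinucleolar compartment, a nuclear body marking cancer cells; inconclusive = readout between -30 and a set limit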;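 also: plate controls were DMSO wells for no effect and camptothecin positive control wells for full effect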
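PC3M cells stably expressing PTB-GFP, 750–1000 cells/well, treated 16 h at 37 °C with compound (23 nl of library stock), in duplicate. After paraformaldehyde fixation and Hoechst stain, imaged at 20x; PNC prevalence scored by image analysis.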
* marks the source's active call; other numbers are inactive results; ? = inconclusive; . = not tested or not shown; [ ] = dose if it differs, or a comment. Unless noted, calls follow the shape of the dose curve; as a rule, active = well fitted inhibition curve with a large enough effect (not every such curve was filed as active); inconclusive = small, poorly fitted or top-dose-only effect, or another doubt; inactive = no such curve, though single readings can be large or run the other way. Unless noted, % is scaled to controls: 0 for no effect and ±100 for the full control effect.

SMILES	HPGD block	ALDH1A1 inh	PNC inhibitor
Cc1ccc(C(=O)Nc2ccccc2C(=O)O)cc1NC(=O)COc1c(C)cccc1C	.	8.9µM*	.
CC(=O)c1c(C)[nH]c(C(=O)OCc2ccc(F)cc2Cl)c1C	.	1%	.
CCN(C(=O)CCc1nc(-c2ccc(OC)cc2)no1)c1cc(OC)ccc1OC	14µM*	-14%	1
CCOc1ccc(-c2nc(CSc3nnc(N)s3)cs2)cc1OC	-14%	-11%	-101*
O=C(Cc1ccccc1[N+](=O)[O-])NCc1ccc2c(c1)OCO2	-8%	-2%	18
Cc1cc(C)nc(/N=C(/NC(=O)Nc2ccc(Cl)c(Cl)c2)Nc2cccc(Cl)c2)n1	-4%	9%	-113*
CCCCc1c(C)nc(N)[nH]c1=O	-2%	7%	10
Cc1ccc(S(=O)(=O)N2CCC(NC(=O)c3cccc(C)c3)CC2)cc1	.	11%	.
O=C(O)CN1C(=O)c2ccc(Oc3cccc4c3C(=O)N(CC(=O)O)C4=O)cc2C1=O	-7%	0%	?
CCc1ccc(Nc2nnc(SCc3cc(=O)n4ccsc4n3)s2)cc1	20µM*	?	-25
CCOc1ccccc1C(=O)Nc1nncs1	-21%	-5%	-20
CCOC(=O)C1=NN(c2ccc([N+](=O)[O-])cc2)CC1C(=O)OC (stereo unspecified)	-11%	1.1µM*	-17
CN(Cc1ccccc1)c1nc(N)c([N+](=O)[O-])c(NCc2ccccc2)n1	-12%	-8%	31
CCOc1cc(OCC)cc(C(=O)NC(=S)Nc2cccc(C(F)(F)F)c2)c1	-27%	3.5µM*	22
COCCN1CN=C(Nc2nc3ccccc3s2)NC1	-8%	10%	45
C/C(Cl)=C/CCl	-7%	?	.
COC(=O)c1cccc(NC(=S)NCc2ccc(Cl)cc2)c1	-26%	-14%	21
CN(C)C(=O)c1ccc(-c2nnc(NCc3ccccc3)c3ccccc23)cc1	2.5µM*	?	24
c1ccc(-n2nnnc2Cc2nnnn2-c2ccccc2)cc1	.	9%	.
CC(C)N(C(=O)CSc1nnc(Cn2nnc3ccccc32)n1C)C(C)C	1%	4%	-27
COc1ccc(CCNC(=O)COC(=O)/C=C/c2ccc(OC)c(OC)c2)cc1	?	-8%	-5
CCOc1ccc(C(=S)N2CCCC2)cc1OC	-6%	-8%	-6
O=C(O)CNC(=O)/C=C/c1ccc(Cl)cc1Cl	.	-5%	.
CC(=O)NC1=NC(=O)/C(=C/c2cn(C(C)=O)nc2-c2ccccc2)S1	.	10µM*	.
C=C(C)C1Cc2c(C)nn(-c3nc(C)cc(C)n3)c2C1 (stereo unspecified)	-17%	20µM*	6
SMILES	HPGD block	ALDH1A1 inh	PNC inhibitor
COC(=O)c1[nH]c2ccc(C)cc2c1NC(=O)NC1CCCCC1	-12%	?	?
NNC(=O)c1sc(-c2ccccc2)cc1N	.	28µM*	.
CC(C)c1ccc(-c2csc(NC(=O)c3cccs3)c2C(=O)O)cc1	.	-2%	.
CCCCn1c(SCC(=O)N2CCCc3ccccc32)nc2c1c(=O)n(C)c(=O)n2C	-8%	4%	-12
Cc1cc(C)c(O)c(Cc2cccc(Cc3cc(C)cc(C)c3O)c2O)c1	-6%	1%[13.5 µM]	.
COC(=O)c1c(NC(=O)c2ccccc2)sc(C(=O)c2ccccc2)c1C	-24%	14µM*	65
O=C(c1sc2ccccc2c1Cl)N1CCN(c2ccc(F)cc2)CC1	-23%	?	?
O=C(Nc1cc(C(F)(F)F)ccc1N1CCOCC1)C1Cc2ccccc2CN1C(=O)c1ccco1 (stereo unspecified)	?	22µM*	-15
CCOC(=O)c1c(CC(C)C)csc1NC(=O)C(C)C	1%	-6%	-17
CCC(=O)Nc1ccc(Nc2ccccc2)cc1	-22%	9%	?
Cc1cc(-n2cnnn2)ccc1C(C)C	.	0%	.
COc1cccc(N(C(=O)Cn2nnc(-c3ccc(Cl)cc3)n2)C(C(=O)NCC2CCCO2)c2ccc(C)cc2)c1 (stereo unspecified)	.	4%	.
O=c1[nH]c2ccc(Cl)cc2c(-c2ccccc2)c1SC(=S)N1CCCCC1	?	25µM*	46
COc1ccccc1-n1c(SCC(=O)N2CCCCC2)nc2cccnc21	?	?	22
COC(=O)[C@@]1(Cc2ccccc2)[C@H]2c3cc(C(=O)N(C)C)n(Cc4cc(F)c(F)c(F)c4)c3C[C@H]2CN1C(=O)c1ccccc1	-12%	-5%	.
CCCn1nc(C(=O)NC2CCCc3ccccc32)c2ccccc2c1=O (stereo unspecified)	-5%	?	-9
CCn1c(-c2cc(-c3cc(C)ccc3C)nc3ccccc23)n[nH]c1=S	-27%	?	19
CSc1nc2nc3c(cc2c(=O)n1-c1cccc(C)c1)COC(C)(C)C3	.	3.5µM*	.
CC(C)(C)NC(=O)CSCc1ccc(Br)cc1	.	0%	.
CC(C)CNC(=O)c1cccc(NC(=O)Cc2ccc(Br)cc2)c1	-10%	-4%	-18
COC(=O)c1cc(=O)c2c(C)nc(C(Cl)(Cl)Cl)nc2[nH]1	.	-3%	.
S=c1[nH]nc(COc2ccccc2)n1C1CCCCC1	22µM*	?	-6
COc1ccc(-n2c(=O)/c(=C\c3cccs3)s/c2=C(/C#N)C(=O)N2CCN(C)CC2)cc1	.	7.1µM*	.
COc1ccc(S(=O)(=O)N2CCC(C(=O)N3CCc4ccccc4C3)CC2)cc1C	-3%	-2%	33
COC(=O)CSc1ncnc2c1sc1nc(-c3ccco3)c3c(c12)CC(C)(C)OC3	?	?	24
SMILES	HPGD block	ALDH1A1 inh	PNC inhibitor
O=C(c1csnn1)N1CCC2(CC1)CN(c1ccncc1)C2	-4%	11%	.
CN1CCN(C(=O)c2cc(-c3cccc(Cl)c3)on2)CC1	.	4.5µM*	-26
Cc1oc(-c2ccccc2Cl)nc1CN1CCCCC1c1cccnc1 (stereo unspecified)	.	-1%	.
CC(=O)c1sc(-c2ccc(Cl)cc2)nc1C	.	3%	.
COc1ccc(CCNC(=O)C(=O)NCCOc2ccccc2Cl)cc1OC	-8%	?	39
Cc1nccn1-c1ccc(C=O)cc1	.	20µM*	.
CCc1c(C(C)O)oc2ccc3c(C)cc(=O)oc3c12 (stereo unspecified)	?	-17%	96
COC(=O)CCN(c1ccccc1)S(=O)(=O)c1ccc(OC)cc1	-11%	?	?
Cc1ccccc1C(=O)Oc1ccc(Sc2ccc(O)cc2)cc1	-15%	-7%	4
COc1cccc2cc(C(=O)N(Cc3ccccc3)CC3CCCO3)c(=O)oc12 (stereo unspecified)	-18%	-13%	349
CC1CCCCN1C(=O)CSc1nc2cc3c(cc2c(=O)n1Cc1ccc2c(c1)OCO2)OCO3 (stereo unspecified)	-27%	22µM*	-87*
CC1(C(=O)Nc2ccccc2)Cc2ccccc2C(=O)O1 (stereo unspecified)	.	-9%	.
CCc1c(C)nc2ncnn2c1N1CCCC(C(=O)Nc2ccc(NC(C)=O)cc2)C1 (stereo unspecified)	?	13µM*	6
CN(C)S(=O)(=O)c1ccc2nnn(OCC(=O)NC34CC5CC(CC(C5)C3)C4)c2c1	-2%	1%	?
CSC1=N/C(=C\c2cccc(Cl)c2)C(=O)N1N(C)C	.	-14%	.
